# Inconclusive results are not listed. Entries that show only a call come without a potency. Active and inactive are the calls of the source. Unless noted, the call rests on the fitted dose curve; in most records, active means well fitted curve in the direction sought with a large enough effect; inconclusive means small, poorly fitted or top-dose-only effect, or another doubt; inactive means no such curve, though single readings can be large; an effect the other way counts as inactive or inconclusive.
# Experiments:
# [1] = Cytometric Cell-Based qHTS for Inhibitors of the mTORC1 Signaling Pathway in MEF (Tsc2-/-, p53-/-) Cells (AID 2660);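 further: percent of cells above a phospho-rpS6 to PI ratio cutoff in each well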
# In short: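 Tsc2-/-, p53-/- MEFs (empty vector) exposed to compound 24 h at 37 C, fixed, stained with Alexa-488 anti-phospho-rpS6 Ser235/236 and propidium iodide. Acumen laser scanning; phospho-S6/PI ratio thresholded against 7.5 nM rapamycin, reported as % positive cells.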
# [2] = High Content Imaging Cell-Based qHTS for Inhibitors of the mTORC1 Signaling Pathway in MEF (Tsc2-/-, p53-/-) Cells (AID 2666); settings: at 38.3 µM (top of the series);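 further: percent of cells scored positive for phospho-rpS6 Ser235/236 immunostaining by imaging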
# In short: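 Cells were plated, dosed with compound after 24 hrs, and incubated another 24 hrs at 37 degree Celsius. Fixed cells were immunostained for phospho-rpS6 Ser235/236 and counterstained, and the normalized signal was scored as % active cells against rapamycin and DMSO controls.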
# [3] = High Content Imaging Cell-Based qHTS for Inhibitors of the mTORC1 Signaling Pathway in MEF Cells (AID 2667);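 further: Tsc2-/- p53-/- MEFs stably re-expressing wild-type Tsc2 exposed 24 h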
# In short: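 Immunofluorescence for rpS6 phosphorylation in MEFs of Tsc2-/-, p53-/- background rescued with WT Tsc2. Compound exposure lasted 24 hrs. Inhibition was scored against rapamycin-treated control wells.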
# [4] = Cytometry Cell-Based qHTS for Inhibitors of the mTORC1 Signaling Pathway in MEF cells (AID 2668);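 further: Tsc2-/- p53-/- mouse embryonic fibroblasts stably re-expressing wild-type Tsc2; percent cells positive for phospho-rpS6 Ser235/236 relative to propidium iodide stain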
# In short: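 Phospho-rpS6 (Ser235/236) immunofluorescence over PI signal, scored as % positive cells using thresholds from 7.5 nM rapamycin and DMSO wells, after 24 h compound exposure of WT-Tsc2-rescued Tsc2-/-, p53-/- MEFs. PI cell count recorded for viability.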
# [5] = biological target: Ubiquitin carboxyl-terminal hydrolase 2 (Homo sapiens) (UniProt O75604); test: qHTS Validation Assay for Inhibitors of Ubiquitin-specific Protease USP2a Using CHOP2 as the Reporter (AID 463106)
# In short: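 10nM USP2 core + cpd, 30min RT; add 25nM Ub-CHOP2/25nM substrate; 60min RT; FI 485/531nm. Buffer Tris pH 8.0, CaCl2, BME, CHAPS. Norm. to NEM = 100% inhibition; time-zero read flags fluorescent artifacts.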
# [6] = biological target: Tumor susceptibility gene 101 protein (Homo sapiens) (UniProt Q99816); test: qHTS Validation Assay for Iinhibitors of HIV-1 Budding by Blocking the Interaction of PTAP/TSG101 (AID 485342; calls by dose curve)
# In short: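 Fluorescence polarization of 50 nM FITC-PTAP peptide bound to 10 uM Tsg101 binding domain was read after 20 min room-temperature incubation with compounds, in 10 mM HEPES pH 7.5, 0.15 M NaCl, 0.01% Tween 20.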
# [7] = qHTS Validation Assay to Find Inhibitors of Chronic Active B-Cell Receptor Signaling (AID 485345; active means well fitted curve in the direction sought with a large enough effect in the main read-out, with a control signal flat, not every such curve was filed as active)
# In short: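 Read-out: ratio of filter-corrected green (IkappaBalpha fusion) to red (native) luciferase signal in doxycycline-induced TMD8 cells after 4 h at 37C. Titration spanned 46 uM–3 nM; Data were normalised to basal cells and 10 uM MG-132 wells.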
# [8] = biological target: Beta-2 adrenergic receptor (Homo sapiens) (UniProt P07550); test: qHTS validation assay of beta-arrestin-biased ligands of beta2-adrenergic receptor (AID 485366)
# In short: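 Tango cells expressing recombinant beta2-AR and beta-arrestin with tTA-driven luciferase, in DMEM with 1% FBS. Compounds were titrated up to 46 microM for 18 hr at 37 degrees C. Luminescence was read 15 min after substrate; curves were fitted and class-assigned.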
# [9] = biological target: Thioredoxin reductase 1, cytoplasmic (Rattus norvegicus) (UniProt O89049); test: qHTS Assay for Substrates of Mammalian Selenoprotein Thioredoxin Reductase 1 (TrxR1) (AID 488772);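 further: NADPH fluorescence in the first read after selenite addition and not the 8 min delta; a drop in NADPH fluorescence below the no-compound background marks a TrxR1 substrate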
# In short: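 Quantitative HTS in Tris-HCl buffer at pH 7.5 with EDTA and Tween-20, using rat TrxR1, 400 uM NADPH and 400 uM selenite (final). A fall in initial NADPH fluorescence relative to background marked substrate behaviour.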
# [10] = biological target: Thioredoxin reductase 1, cytoplasmic (Rattus norvegicus) (UniProt O89049); test: qHTS Assay for Inhibitors of Mammalian Selenoprotein Thioredoxin Reductase 1 (TrxR1) (AID 488773); settings: Potency: inhibition; further: potency means the concentration at half of the fitted maximal effect; nearly all actives have a fitted effect of over 40% in size
# In short: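 Steps: enzyme (90 nM) plus NADPH (400 uM final), 5 min at ~22 deg C; compound added, 15 min; selenite (400 uM final) added; fluorescence followed for 8 min. Concentration-response curves derived from the normalized delta values.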
# [11] = biological target: Flap endonuclease 1 (Homo sapiens) (UniProt P39748); test: qHTS Validation Assay for the Inhibitors of Human Flap endonuclease 1 (FEN1) (AID 488816); further: potency means the concentration at half of the fitted maximal effect
# In short: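 Readings taken at 0 and 15 min after starting the reaction with 50 nM (final) substrate supplied the signal. Compounds had first sat with 10 nM FEN1 reagent for 15 min at room temperature. Values come from Hill-equation concentration-response fits.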
# [12] = biological target: M-phase phosphoprotein 8 (Homo sapiens) (UniProt Q99549); test: qHTS Validation Assay for Inhibitors for MPP8 Chromodomain Interactions with Methylated Histone Tails (AID 488949); further: potency means the concentration at half of the fitted maximal effect; nearly all actives have a fitted effect of over 55% in size
# In short: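 AlphaScreen proximity signal from streptavidin donor and Ni-chelate acceptor beads (10 ug/mL each) reported binding of MPP8 to trimethyl-K9 H3(1-18) peptide, both at 50 nM. The complex formed 30 min before a 30 min compound exposure at room temperature, in PBS pH 7.4.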
# [13] = biological target: Methanococcus maripaludis chaperonin (MmCpn) (UniProt Q6LX38); test: High-Throughput Screening for Modulators of Cytosolic Chaperonin Activity: MmCpn Primary Screen (AID 488978);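 further: 50 nM MmCpn enzyme hydrolysing 30 µM ATP at 37 °C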
# In short: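 ATPase activity of 50 nM MmCpn was assayed with 30 uM ATP, 10 minutes at 37C, after a 5 min compound preincubation at room temperature. ADP production was read as HTRF emission at 590 and 665 nm.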
# [14] = biological target: D(1A) dopamine receptor (Homo sapiens) (UniProt P21728); test: HTS Assay for Allosteric Agonists of the Human D1 Dopamine Receptor: Primary Screen for Agonists (AID 488981)
# In short: (§1)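 Calcium flux in an inducible, force-coupled HEK293 Trex D1 line (overnight at 30 C): agonist mode is the 180 s kinetic read after compound; potentiator mode is the following 180 s read after dopamine at EC20.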
# [15] = biological target: D(1A) dopamine receptor (Homo sapiens) (UniProt P21728); test: HTS Assay for Allosteric Agonists of the Human D1 Dopamine Receptor: Primary Screen for Potentiators (AID 488982)
# In short: as §1
# [16] = biological target: D(1A) dopamine receptor (Homo sapiens) (UniProt P21728); test: HTS Assay for Allosteric Agonists of the Human D1 Dopamine Receptor: Primary Screen for Antagonists (AID 488983);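 further: calcium flux response to an EC80 dopamine challenge measured with no-wash dye; nearly all actives have a fitted effect of over 65% in size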
# In short: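 Cells are induced with tetracycline and incubated overnight at 30 C, then loaded with calcium dye for 30 to 90 minutes at room temperature. Compound addition is followed by a 180 s read, then an EC80 dopamine addition and another 180 s read.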
# [17] = Validation screen for small molecules that induce genotoxicity in human embryonic kidney (HEK293T) cells expressing luciferase-tagged ELG1 (AID 493106)
# In short: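 Luminescence from an ELG1-luciferase fusion serves as the read-out, rising when genetic stress elevates ELG1 protein. HEK293T reporter cells (2,000 per well) received 23 nL compound, incubated 16 hr at 37 °C, then ONE-Glo for 30 min at room temperature.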
# [18] = biological target: ATPase family AAA domain-containing protein 5 (Homo sapiens) (UniProt Q96QE3); test: Validation screen for small molecules that inhibit ELG1-dependent DNA repair in human embryonic kidney (HEK293T) cells expressing luciferase-tagged ELG1 (AID 493107);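 further: cells co-treated with the DNA-damaging agent 5-fluorouridine alongside compound; inhibitors lower the ELG1-luciferase luminescence signal; nearly all actives have a fitted effect of over 70% in size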
# In short: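 Luminescence from ONE-Glo, developed 30 min at room temperature, served as read-out of ELG1-luciferase levels. Beforehand, reporter HEK293T cells received 5-fluorouridine plus test compound for 16 hr at 37 °C.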
# [19] = biological target: phosphoglycerate mutase (Leishmania major) (UniProt Q4Q090); test: qHTS Validation Assay to Find Inhibitors of Phosphoglycerate Mutase (AID 504548)
# In short: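 Lm PGAM at 1.25 nM final with substrate in 100 mM TEA pH 7.6, 5 mM MgCl2, 0.01% Tween-20; 45 min at room temperature. Kinase-GloPlus added, 10 min, end-point luminescence read.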
# [20] = biological target: Ubiquitin carboxyl-terminal hydrolase 1 (Homo sapiens) (UniProt O94782); test: Inhibitors of USP1/UAF1: Pilot qHTS (AID 504865);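 further: rhodamine fluorescence freed from ubiquitin-rhodamine substrate followed over time; top concentration of the series differs between compounds; nearly all actives have a fitted effect of over 35% in size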
# In short: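 Deubiquitinase activity followed as kinetic rhodamine fluorescence release from 150 nM Ub-Rho. 1 nM USP1/UAF1 with compound, after 15 min room-temperature preincubation, in HEPES pH 7.8 buffer containing TCEP, EDTA, BSA and Tween-20.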
# [21] = NS1 protein of Zika virus - qHTS assay to identify small molecule inhibitors in human HEK 293 cells (AID 1347053); further: nearly all actives have a fitted effect of over 55% in size
# In short: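 HEK 293 cells pretreated with compound for 1 h, then infected with ZIKV MR766 (MOI 0.5) for 24 h at 37 C. NS1 detected by TR-FRET with two anti-NS1 antibodies; normalized to uninfected (0%) and infected (100%) wells.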
# [22] = biological target: T1, Tyrosine-protein phosphatase non-receptor type substrate 1 (Homo sapiens) + Leukocyte surface antigen CD47 (Homo sapiens) (UniProt P78324+Q08722); test: CD47-SIRPalpha protein protein interaction - HTRF assay qHTS validation (AID 1347058; active means well fitted curve in the direction sought with a large enough effect in the signal ratio, not every such curve was filed as active; the % refers to the signal ratio;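 further: recombinant soluble extracellular CD47 with His tag and biotinylated SIRPalpha domains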)
# In short: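 TR-FRET read (Ch1/Ch2 ratio) of soluble extracellular CD47 and Avi-biotinylated SIRPalpha domains in PBS pH 7.4 with 0.05% IGEPAL; 7-point compound titration. Sequential 30 min room-temperature steps; non-biotinylated SIRPalpha as control inhibitor.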
# [23] = biological target: T1, Tyrosine-protein phosphatase non-receptor type substrate 1 (Homo sapiens) + Leukocyte surface antigen CD47 (Homo sapiens); test: CD47-SIRPalpha protein protein interaction - Alpha assay qHTS validation (AID 1347059);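 further: bead proximity luminescence from CD47 binding SIRPalpha after compound preincubation with SIRPalpha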
# In short: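 Binding is measured by AlphaScreen proximity: Ni-NTA acceptor beads capture His-CD47, streptavidin donor beads capture biotin-SIRPalpha. Each of three additions (SIRPalpha with compound, CD47, beads) incubates 30 min at room temperature protected from light.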
# [24] = biological target: N-terminal Xaa-Pro-Lys N-methyltransferase 1 (Homo sapiens) (UniProt Q9BV86); test: qHTS Assay for Inhibitors of N-terminal methyltransferase 1 (NTMT1): LOPAC validation of the NTMT1 SAHH-coupled ThioGlo3 Assay (AID 1347143);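 further: SAH from peptide methylation measured as thiol fluorescence via SAHH coupling and ThioGlo3; potency means the concentration at half of the fitted maximal effect; nearly all actives have a fitted effect of over 70% in size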
# In short: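 Inhibition of NTMT1 methylation of peptide SPKRIA is followed by converting SAH with SAHH and labelling the released thiol with ThioGlo3. Plates are read at 340/450nm before and 30 min after reagent addition, both at room temperature.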
# [25] = tested on: Zika virus NS2B-NS3 protease (unlinked); test: Optimization of GU AMC qHTS for Zika virus inhibitors: Unlinked NS2B-NS3 protease assay (AID 1347151); further: nearly all actives have a fitted effect of over 80% in size
# In short: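 Fluorescence gain (340/450 nm) over 15 min at room temperature, ~20% conversion, gave percent inhibition fitted to a 4-parameter Hill equation; enzyme was unlinked NS2B-NS3 (25 nM final), pH 8.0 Tris buffer.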
# [26] = qHTS to identify inhibitors of the type 1 interferon - major histocompatibility complex class I in skeletal muscle: primary screen against the NCATS LOPAC collection (AID 1347405);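 further: lytic HiBiT luminescence reporting HLA-B protein level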
# In short: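 Luminescence from HiBiT fused to endogenous HLA-B in CRISPR-engineered human myoblasts served as the read-out. Cells received 4.0 ng/ml IFN-beta plus compound (seven concentrations, 1:4.3 steps, highest 46 uM final) for 24 hrs before lytic detection.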
# [27] = qHTS for inhibitors of adenylyl cyclases using a fission yeast platform: a pilot screen against the NCATS LOPAC library (AID 1347410)
# In short: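 GFP from fbp1-GFP reporter, read by Acumen laser cytometry, indicates AC inhibition in fission yeast expressing AC9, GNAS and PDE4D2. Cells grown 18 h in the dark at 30C with compounds, final up to 57 uM.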
# [28] = biological target: Calcium and integrin-binding protein 1 (Homo sapiens) (UniProt Q99828); test: Validation qHTS for Identification of Calcium Integrin Binding protein 1 (CIB1) Competitor (AID 1508618)
# In short: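 Fluorescence polarization with 1 uM CIB1-GST and 100 nM FITC-alphaIIb peptide in HEPES pH 7.4, NaCl, 5 mM CaCl2, Tween20. Compounds at up to 114 uM final, preincubated with protein 15 min; read after 15 min more at RT.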
# [29] = biological target: Metallo-beta-lactamase type 2 (Klebsiella pneumoniae) (UniProt C7C422); test: qHTS to identify inhibitors of the New Delhi Metallo-beta-lactamase (NDM): assay validation screen against the NCATS LOPAC Collection (AID 1794843); further: potency means the concentration at half of the fitted maximal effect
# In short: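 NDM-1 at 2 nM final in 50 mM HEPES pH 7.0, 1 uM ZnSO4, 0.01% Tween20, preincubated with LOPAC compounds pinned in DMSO; 50 uM nitrocefin (stock) added. Hydrolysis read as absorbance at 485 nm in the plateau phase.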
# [30] = biological target: Glutathione peroxidase 1 (Homo sapiens) (UniProt P07203); test: Primary qHTS Assay for Inhibitors of Recombinant Selenoprotein Glutathione Peroxidase 1 (GPX1) (AID 1845191); further: nearly all actives have a fitted effect of over 65% in size
# In short: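 10 nM GPX1 + cpd, 30 min RT; start w/ 1 mM GSH, 0.5 mM cumene hydroperoxide, 0.5 mM NADPH, 100 nM GR, 0.01% BSA; buffer 50 mM Tris-HCl pH 7.5, 2 mM EDTA, 150 mM NaCl; Fl 340/450, 0 & 15 min.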
# [31] = biological target: Phospholipid hydroperoxide glutathione peroxidase GPX4 (Homo sapiens) (UniProt P36969); test: Primary qHTS Assay for Inhibitors of Recombinant Selenoprotein Glutathione Peroxidase 4 (GPX4) (AID 1845192); settings: outcome: dose series up to 50 µM unless noted; further: nearly all actives have a fitted effect of over 65% in size
# In short: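 NADPH consumption, followed by fluorescence at 340/450 nm between 0 and 15 min, reports GPX4 activity via coupled glutathione reductase (100 nM). Enzyme 200 nM was pre-exposed to compound 30 min; 0.5 mM cumene hydroperoxide and 1 mM GSH served as substrates.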
# Sequence of D(1A) dopamine receptor (Homo sapiens) (P21728 whole entry, looked up): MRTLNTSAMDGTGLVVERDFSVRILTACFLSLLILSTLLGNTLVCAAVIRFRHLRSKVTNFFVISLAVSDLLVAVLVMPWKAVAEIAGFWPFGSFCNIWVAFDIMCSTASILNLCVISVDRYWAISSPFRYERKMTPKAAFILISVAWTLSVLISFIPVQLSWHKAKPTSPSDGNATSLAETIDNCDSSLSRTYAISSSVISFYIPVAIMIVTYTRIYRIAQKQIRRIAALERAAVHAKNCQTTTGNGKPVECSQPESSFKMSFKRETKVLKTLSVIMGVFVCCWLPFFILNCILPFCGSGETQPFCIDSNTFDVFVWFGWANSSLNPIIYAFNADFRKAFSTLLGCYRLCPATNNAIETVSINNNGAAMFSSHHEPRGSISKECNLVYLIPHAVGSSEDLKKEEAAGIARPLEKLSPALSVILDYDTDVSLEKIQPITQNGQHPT
# Sequence of Thioredoxin reductase 1, cytoplasmic (Rattus norvegicus) (O89049 whole entry, looked up): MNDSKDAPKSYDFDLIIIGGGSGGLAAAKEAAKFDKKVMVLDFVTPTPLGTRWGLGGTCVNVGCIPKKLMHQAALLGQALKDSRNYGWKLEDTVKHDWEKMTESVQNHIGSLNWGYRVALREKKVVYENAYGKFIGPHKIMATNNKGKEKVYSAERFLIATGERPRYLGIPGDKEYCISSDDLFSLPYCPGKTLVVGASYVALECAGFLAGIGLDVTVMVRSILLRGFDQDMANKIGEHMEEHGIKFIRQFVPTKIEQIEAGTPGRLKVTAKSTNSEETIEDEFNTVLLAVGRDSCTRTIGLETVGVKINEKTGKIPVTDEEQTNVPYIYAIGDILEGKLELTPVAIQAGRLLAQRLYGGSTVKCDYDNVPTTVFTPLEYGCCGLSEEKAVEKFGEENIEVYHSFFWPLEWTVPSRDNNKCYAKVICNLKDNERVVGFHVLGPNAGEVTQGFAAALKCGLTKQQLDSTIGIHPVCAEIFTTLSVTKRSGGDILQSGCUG
# T1 sequence (P78324 whole entry, looked up, the tested form may be a part): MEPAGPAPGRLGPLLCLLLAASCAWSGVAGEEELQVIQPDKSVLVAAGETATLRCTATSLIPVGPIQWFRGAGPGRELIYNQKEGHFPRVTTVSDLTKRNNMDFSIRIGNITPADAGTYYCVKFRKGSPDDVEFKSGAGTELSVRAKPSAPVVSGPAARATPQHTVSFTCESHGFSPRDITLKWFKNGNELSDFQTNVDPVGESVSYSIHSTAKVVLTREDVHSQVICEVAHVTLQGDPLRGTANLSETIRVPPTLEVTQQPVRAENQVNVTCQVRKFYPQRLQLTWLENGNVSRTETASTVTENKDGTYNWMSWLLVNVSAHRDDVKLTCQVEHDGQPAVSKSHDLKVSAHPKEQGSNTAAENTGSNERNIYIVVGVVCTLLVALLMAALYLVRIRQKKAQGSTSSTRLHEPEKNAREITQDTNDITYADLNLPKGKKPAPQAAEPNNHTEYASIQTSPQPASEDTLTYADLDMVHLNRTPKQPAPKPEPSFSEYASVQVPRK
# T1 sequence (Q08722 whole entry, looked up, the tested form may be a part): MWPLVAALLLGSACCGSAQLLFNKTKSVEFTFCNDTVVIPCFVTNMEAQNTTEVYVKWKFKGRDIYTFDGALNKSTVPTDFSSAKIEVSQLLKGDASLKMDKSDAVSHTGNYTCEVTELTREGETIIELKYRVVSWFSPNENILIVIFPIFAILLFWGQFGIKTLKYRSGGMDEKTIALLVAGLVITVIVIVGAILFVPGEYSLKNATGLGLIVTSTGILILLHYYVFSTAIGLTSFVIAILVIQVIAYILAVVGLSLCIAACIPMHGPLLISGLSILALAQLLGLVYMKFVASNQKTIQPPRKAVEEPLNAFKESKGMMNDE
# Sequence of Beta-2 adrenergic receptor (Homo sapiens) (P07550 whole entry, looked up): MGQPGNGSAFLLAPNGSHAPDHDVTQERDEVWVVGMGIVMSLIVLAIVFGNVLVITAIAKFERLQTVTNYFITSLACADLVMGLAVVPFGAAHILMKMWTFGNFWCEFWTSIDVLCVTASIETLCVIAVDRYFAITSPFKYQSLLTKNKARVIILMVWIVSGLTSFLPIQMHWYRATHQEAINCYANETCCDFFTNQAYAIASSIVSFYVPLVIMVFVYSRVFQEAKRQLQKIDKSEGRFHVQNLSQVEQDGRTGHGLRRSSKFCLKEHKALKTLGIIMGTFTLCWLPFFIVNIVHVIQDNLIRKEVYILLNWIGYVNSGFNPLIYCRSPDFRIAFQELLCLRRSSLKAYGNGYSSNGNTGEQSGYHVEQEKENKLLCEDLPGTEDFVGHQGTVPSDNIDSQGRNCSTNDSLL
# Sequence of Flap endonuclease 1 (Homo sapiens) (P39748 whole entry, looked up): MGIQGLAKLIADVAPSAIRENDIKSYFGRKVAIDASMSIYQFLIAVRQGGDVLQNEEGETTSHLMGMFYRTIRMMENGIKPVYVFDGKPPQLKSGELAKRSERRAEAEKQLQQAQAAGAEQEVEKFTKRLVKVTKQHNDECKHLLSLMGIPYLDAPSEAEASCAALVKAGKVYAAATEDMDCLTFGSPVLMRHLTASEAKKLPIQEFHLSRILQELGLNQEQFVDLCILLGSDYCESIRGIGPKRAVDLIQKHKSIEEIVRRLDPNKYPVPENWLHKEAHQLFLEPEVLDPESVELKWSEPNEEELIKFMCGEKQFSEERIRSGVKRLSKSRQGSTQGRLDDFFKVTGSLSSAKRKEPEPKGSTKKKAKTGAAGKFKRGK
# Sequence of Metallo-beta-lactamase type 2 (Klebsiella pneumoniae) (C7C422 whole entry, looked up): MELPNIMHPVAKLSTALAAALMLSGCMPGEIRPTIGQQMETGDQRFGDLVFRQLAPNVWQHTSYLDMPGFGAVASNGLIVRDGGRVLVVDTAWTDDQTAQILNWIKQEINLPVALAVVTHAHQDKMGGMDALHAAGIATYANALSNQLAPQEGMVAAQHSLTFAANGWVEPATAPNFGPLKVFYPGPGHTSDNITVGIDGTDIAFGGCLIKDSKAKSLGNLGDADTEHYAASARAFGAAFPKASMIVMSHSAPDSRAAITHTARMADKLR
# Sequence of Ubiquitin carboxyl-terminal hydrolase 1 (Homo sapiens) (O94782 whole entry, looked up): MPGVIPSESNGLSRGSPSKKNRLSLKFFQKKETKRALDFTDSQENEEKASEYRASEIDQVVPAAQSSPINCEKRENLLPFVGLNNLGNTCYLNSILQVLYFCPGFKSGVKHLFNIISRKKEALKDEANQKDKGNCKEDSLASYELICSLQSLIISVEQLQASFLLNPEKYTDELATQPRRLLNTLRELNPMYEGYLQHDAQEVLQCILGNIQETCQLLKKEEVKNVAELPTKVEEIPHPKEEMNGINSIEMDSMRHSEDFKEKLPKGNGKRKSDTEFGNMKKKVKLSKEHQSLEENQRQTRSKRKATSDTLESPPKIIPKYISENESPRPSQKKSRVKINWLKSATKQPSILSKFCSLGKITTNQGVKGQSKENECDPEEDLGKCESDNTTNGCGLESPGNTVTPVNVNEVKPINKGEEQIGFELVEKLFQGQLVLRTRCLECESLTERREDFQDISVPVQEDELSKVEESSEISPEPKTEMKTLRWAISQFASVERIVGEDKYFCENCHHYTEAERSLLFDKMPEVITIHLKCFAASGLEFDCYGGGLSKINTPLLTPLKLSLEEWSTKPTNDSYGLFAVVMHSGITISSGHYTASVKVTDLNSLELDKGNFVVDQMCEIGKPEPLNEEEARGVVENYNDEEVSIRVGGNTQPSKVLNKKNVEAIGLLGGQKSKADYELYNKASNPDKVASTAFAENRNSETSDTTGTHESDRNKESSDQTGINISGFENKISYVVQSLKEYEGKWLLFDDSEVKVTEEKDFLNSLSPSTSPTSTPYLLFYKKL
# Sequence of N-terminal Xaa-Pro-Lys N-methyltransferase 1 (Homo sapiens) (Q9BV86 whole entry, looked up): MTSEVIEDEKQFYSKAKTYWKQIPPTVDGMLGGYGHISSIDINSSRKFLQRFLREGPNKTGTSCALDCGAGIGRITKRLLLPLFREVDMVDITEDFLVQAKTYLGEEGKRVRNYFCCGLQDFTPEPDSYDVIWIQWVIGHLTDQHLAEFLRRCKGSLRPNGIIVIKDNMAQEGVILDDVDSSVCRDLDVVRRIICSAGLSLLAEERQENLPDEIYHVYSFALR
# Sequence of Phospholipid hydroperoxide glutathione peroxidase GPX4 (Homo sapiens) (P36969 whole entry, looked up): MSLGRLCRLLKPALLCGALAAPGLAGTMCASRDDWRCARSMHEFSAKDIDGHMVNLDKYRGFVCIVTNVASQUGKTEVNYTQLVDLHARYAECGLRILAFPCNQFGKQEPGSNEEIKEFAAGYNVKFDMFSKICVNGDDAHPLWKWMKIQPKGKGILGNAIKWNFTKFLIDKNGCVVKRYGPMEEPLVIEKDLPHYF
# Sequence of Calcium and integrin-binding protein 1 (Homo sapiens) (Q99828 whole entry, looked up): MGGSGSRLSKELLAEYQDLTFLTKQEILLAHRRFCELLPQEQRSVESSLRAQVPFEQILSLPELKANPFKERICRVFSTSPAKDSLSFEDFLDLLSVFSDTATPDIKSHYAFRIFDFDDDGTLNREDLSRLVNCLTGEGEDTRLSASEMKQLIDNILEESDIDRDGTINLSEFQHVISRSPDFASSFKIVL
# Sequence of Glutathione peroxidase 1 (Homo sapiens) (P07203 whole entry, looked up): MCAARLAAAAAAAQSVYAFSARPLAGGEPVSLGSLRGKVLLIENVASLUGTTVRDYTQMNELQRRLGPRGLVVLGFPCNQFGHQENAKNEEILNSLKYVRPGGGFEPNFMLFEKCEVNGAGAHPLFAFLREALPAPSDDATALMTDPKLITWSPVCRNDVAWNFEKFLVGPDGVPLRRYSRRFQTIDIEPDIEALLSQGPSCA
# Sequence of Tumor susceptibility gene 101 protein (Homo sapiens) (Q99816 whole entry, looked up, the tested form may be a part): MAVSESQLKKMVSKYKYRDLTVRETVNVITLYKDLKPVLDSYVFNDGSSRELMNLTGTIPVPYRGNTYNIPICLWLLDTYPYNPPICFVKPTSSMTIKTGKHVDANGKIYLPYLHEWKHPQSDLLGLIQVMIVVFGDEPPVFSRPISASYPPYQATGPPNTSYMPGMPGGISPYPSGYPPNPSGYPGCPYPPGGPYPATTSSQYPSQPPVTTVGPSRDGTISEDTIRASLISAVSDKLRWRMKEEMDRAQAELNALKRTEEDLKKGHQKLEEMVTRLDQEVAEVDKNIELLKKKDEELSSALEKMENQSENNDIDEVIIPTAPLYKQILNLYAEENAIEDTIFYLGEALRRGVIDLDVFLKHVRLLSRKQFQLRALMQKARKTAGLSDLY
compound,measurement,setting,value
N.N.O=C(O)C1(C(=O)O)CCC1.[Pt+2],outcome,[1],inactive
same,outcome,[2],inactive
same,Potency,[3],inactive
same,Potency,[4],inactive
same,Potency,[5],inactive
same,outcome,[6],inactive
same,outcome,[7],inactive
same,outcome,[8],inactive
same,outcome,[9],inactive
same,Potency,[10],0.267 µM (active)
same,Potency,[11],29.9 µM (active)
same,Potency,[12],3.77 µM (active)
same,outcome,[13],inactive
same,outcome,[14],inactive
same,outcome,[15],inactive
same,outcome,[16],inactive
same,Potency,[17],inactive
same,Potency,[18],inactive
same,outcome,[19],inactive
same,Potency,[20],inactive
same,outcome,[21],inactive
same,outcome,[22],inactive
same,Potency,[23],inactive
same,Potency,[24],12.6 µM (active)
same,Potency,[25],inactive
same,Potency,[26],inactive
same,outcome,[27],inactive
same,outcome,[28],inactive
same,Potency,[29],3.98 µM (active)
same,Potency,[30],inactive
same,Potency,[31],inactive

# Source: PubChem BioAssay (NCATS)
